# Laboratory results: the supplement of paper PMC9694430
# How the values were obtained:
# Assay in all cases: thermal shift delta Tm vs DMSO control; higher = stronger stabilization (binding)
# Conditions in all cases: 12.5 µM; protein concentration 2 µM
# LOC_OS01G57100-cb003 = test system: LOC_OS01G57100-cb003
# Summary of the method: (§1)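 Rice kinase domain constructs were expressed in E. coli, purified, and tested by differential scanning fluorimetry with compound added in DMSO. Each well of a 96-well plate held 19.5 μl of 2 μM kinase in 100 mM potassium phosphate pH 7.5, 150 mM NaCl, 10% glycerol and 5 × SYPRO Orange, and fluorescence was read from 25°C to 95°C at 0.05°C/s. The melting temperature shift is the mean of triplicates, taken against protein with DMSO alone after Boltzmann fitting.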
# LOC_OS01G60330-cb001 = test system: LOC_OS01G60330-cb001
# Summary of the method: as §1
# LOC_OS01G60700-cb002 = test system: LOC_OS01G60700-cb002
# Summary of the method: as §1
# LOC_OS01G63280-cb003 = test system: LOC_OS01G63280-cb003
# Summary of the method: as §1
# LOC_OS01G67340-cb003 = test system: LOC_OS01G67340-cb003
# Summary of the method: as §1
# LOC_OS01G70970-cb002 = test system: LOC_OS01G70970-cb002
# Summary of the method: as §1
# LOC_OS02G07810-cb001 = test system: LOC_OS02G07810-cb001
# Summary of the method: as §1
# LOC_OS02G08530-cb003 = test system: LOC_OS02G08530-cb003
# Summary of the method: as §1
# LOC_OS02G14120-cb001 = test system: LOC_OS02G14120-cb001
# Summary of the method: as §1
# LOC_OS02G17970-cb001 = test system: LOC_OS02G17970-cb001
# Summary of the method: as §1
SMILES,thermal shift delta Tm (LOC_OS01G57100-cb003) [°C],thermal shift delta Tm (LOC_OS01G60330-cb001) [°C],thermal shift delta Tm (LOC_OS01G60700-cb002) [°C],thermal shift delta Tm (LOC_OS01G63280-cb003) [°C],thermal shift delta Tm (LOC_OS01G67340-cb003) [°C],thermal shift delta Tm (LOC_OS01G70970-cb002) [°C],thermal shift delta Tm (LOC_OS02G07810-cb001) [°C],thermal shift delta Tm (LOC_OS02G08530-cb003) [°C],thermal shift delta Tm (LOC_OS02G14120-cb001) [°C],thermal shift delta Tm (LOC_OS02G17970-cb001) [°C]
C=CCc1ccc(O)c(-c2ccc(O)c(CC=C)c2)c1 [Honokiol],2.73,0.73,1.34,1.12,1.09,0.71,1.8,1.59,0.96,1.32
COc1ccc(F)c(F)c1C(=O)c1cnc(NC2CCN(S(C)(=O)=O)CC2)nc1N,0.71,0.06,0.31,-0.18,1.43,0.03,0.5,0.57,-0.08,-0.09
Cc1ccc(Nc2nccc(N(C)c3ccc4c(C)n(C)nc4c3)n2)cc1S(N)(=O)=O [Pazopanib],0.76,3.85,1.11,0.59,0.96,0.44,0.68,1.82,3.43,0.74
CC(C)n1ncnc1-c1cn2c(n1)-c1ccc(O[C@@H](C)C(N)=O)cc1OCC2,0.54,0.84,1.39,0.36,0.34,0.21,1.33,0.19,0.43,1.55
CN(C)C/C=C/C(=O)Nc1ccc(C(=O)Nc2cccc(Nc3ncc(Cl)c(-c4c[nH]c5ccccc45)n3)c2)cc1,4.58,12.2,2.21,1.68,4.17,11.9,1.36,5.36,10.1,1.88
CCCCNc1ncc2c(-c3ccc(CN4CCN(C)CC4)cc3)cn([C@H]3CC[C@H](O)CC3)c2n1,3.5,14.9,0.56,0.95,10.1,8.18,-0.25,5.26,12.2,-0.42
Cc1cn(-c2cc(NC(=O)c3ccc(C)c(Nc4nccc(-c5cnccn5)n4)c3)cc(C(F)(F)F)c2)cn1 [Radotinib],1.49,1.07,1.39,0.63,0.48,0.3,1.04,0.67,1.36,1.82
Cc1cc2c(F)c(Oc3ncnn4cc(OC[C@@H](C)O)c(C)c34)ccc2[nH]1,0.81,1.36,0.76,1.5,-0.11,0.52,0.7,1.17,1.77,0.7
Cn1cc(-c2ccc3nnc(Sc4ccc5ncccc5c4)n3n2)cn1,0.37,0.34,1.28,0.23,0.43,0.3,0.16,1.1,1.81,0.07
FC(F)(F)c1ccc(CNc2ccc(Cc3c[nH]c4ncc(Cl)cc34)cn2)cn1 [Pexidartinib (PLX3397)],1.87,3.92,0.67,2.9,3.78,2.89,1.03,3.22,9.87,2.01
O=C1Cc2c([nH]c3ccc(Br)cc23)-c2ccccc2N1 [Kenpaullone],0.8,2.91,0.89,3.38,1.58,5.88,1.24,1.62,2.5,2.97
CC(C)(CO)n1cc(C(=O)c2cncc(NC(=O)Cc3ccc(Cl)cn3)c2)c2cnc(N)nc21,0.95,0.35,0.16,0.14,0.19,0.28,-0.84,0.77,3.51,0.53
C[S+]([O-])c1ccc(-c2nc(-c3ccc(F)cc3)c(-c3ccncc3)[nH]2)cc1 (stereo not given),1.65,1.11,1.91,1.11,-0.03,0.63,1.46,1.44,1.3,0.84
O=C1CCc2c(Oc3ccc4c(c3)[C@@H]3[C@H](O4)[C@H]3c3nc4cc(C(F)(F)F)ccc4[nH]3)ccnc2N1 [Lifirafenib (BGB-283)],2.04,3.33,1.67,8.07,1.66,0.46,1.17,1.38,2.67,2.49
C[C@@H]1COC(Nc2ccc3ncnc(Nc4ccc(OCc5nccs5)c(Cl)c4)c3c2)=N1 [Varlitinib],1.92,1.09,1.53,1.44,0.64,0.88,0.94,0.76,0.74,1.04
CNCc1ccc(-c2cc(-c3nc(-c4ccc(S(=O)(=O)C(C)C)cc4)cnc3N)on2)cc1,1.41,0.91,1.58,0.5,0.06,0.3,2.33,1.56,2.23,1.43
C=CC(=O)Nc1cccc(Oc2nc(Nc3ccc(N4CCN(C)CC4)cc3OC)ncc2Cl)c1,-0.16,0.75,0.6,0.05,-0.81,0.44,0.62,1.23,0.27,0.24
O=C(Nc1cccc(C(F)(F)F)c1)c1cccc2cc(Oc3cc(CO)ncn3)ccc12,1.09,0.76,1.22,2.3,0.38,0.5,0.69,0.95,0.55,1.28
Oc1cc(CNC(=S)/C=C/c2cc(O)c(O)c(Br)c2)cc(O)c1O,7.83,17.7,-0.76,20,0.53,0.97,4.09,-1.06,-0.83,7.15
O=C1Nc2ccc(CN3C(=O)CSC3=O)cc2/C1=C/c1cc(CN2CCOCC2)c[nH]1,0.8,0.38,0.05,0.05,0.83,0.36,-0.68,2.55,9.24,-0.08
